Source: PubChem BioAssay
ALDH1A1 inh: blocks purified human ALDH1A1 activity; 220,000 tested, 7.3% active; Purified ALDH1A1, NADH fluorescence, propionaldehyde substrate; AID 1030; Potency, µM (series often up to 75.3 µM), hits mostly inhibitors
PNC assembly inh: inhibitors of perinucleolar compartment assembly; PC3M PTB-GFP, PNC prevalence imaging, 16 h; hits give low values; activity change (PNC), negative = inhibition, % at 10 µM; 140,000 tested, 3.1% active; AID 2417;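 active = readout at or below -70, meaning at least 70% loss of cells showing the perinucleolar compartment, a nuclear body marking cancer cells; inconclusive = readout between -30 and a set limit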
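Read-out is percentage of cells bearing a perinucleolar compartment, from automated 20x imaging of fixed, Hoechst-stained PC3M PTB-GFP cells. Cells were seeded 4 h, then exposed 16 h to compound (23 nl of library stock) in duplicate plates.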
HPGD inh: blocks human HPGD enzyme activity; P15428; 150,000 tested, 4.3% active; purified HPGD, NADH fluorescence kinetic, PGE2 substrate; Potency, µM, actives largely listed as inhibitors
Target sequence (P15428 whole entry, looked up): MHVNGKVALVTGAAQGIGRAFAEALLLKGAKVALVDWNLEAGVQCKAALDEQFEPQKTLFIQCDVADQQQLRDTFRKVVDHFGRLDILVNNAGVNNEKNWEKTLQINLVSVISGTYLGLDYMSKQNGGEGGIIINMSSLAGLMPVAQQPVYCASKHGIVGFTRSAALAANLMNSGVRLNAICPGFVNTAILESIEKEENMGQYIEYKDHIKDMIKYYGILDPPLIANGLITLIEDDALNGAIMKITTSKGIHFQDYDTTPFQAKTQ
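NADH formation kinetics: reaction with 30 uM PGE2 and 1 mM NAD+ (final), 20 nM enzyme, Tris-HCl pH 8 with Tween 20, after 15 min compound preincubation at room temperature. Fluorescence change, last versus first of five reads.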
Each line names hits and unclear results; the compound was inactive in the other large screens; ! = a repeat was not active. Rows were chosen to be rich in hits. Some 11% of all compounds tested hit in one or more screens of this group. Unless noted, calls come from the whole dose curve; as a rule, active = well fitted inhibition curve with a large enough effect (not every such curve was filed as active); inconclusive = small, poorly fitted or top-dose-only effect, or another doubt; inactive = no such curve, though single readings can be large or run the other way.

CCOc1cccc(C(=O)NC(=S)Nc2ccccc2)c1	ALDH1A1 inh 18µM
Cc1ccc(-c2nc(CSCC(=O)N3CCOCC3)c(C)o2)cc1	ALDH1A1 inh inconclusive
CC(C)(C)C(=O)[C@@H]1[C@@H]2C(=O)N(c3ccc4c(c3)OCCO4)C(=O)[C@@H]2C2c3ccccc3C=CN21 (stereo not given in full)	ALDH1A1 inh inconclusive, HPGD inh inconclusive
COc1ccc2[nH]c(=O)c(CN(Cc3ccco3)C(c3nnnn3Cc3ccccc3)C(C)C)cc2c1 (stereo not given)	ALDH1A1 inh inconclusive, HPGD inh inconclusive
CC(C)CNC(=S)N(Cc1ccco1)Cc1cc2cc3c(cc2[nH]c1=O)OCCO3	ALDH1A1 inh inconclusive, HPGD inh inconclusive
O=C(O)C1C2C=CC(C2)C1C(=O)Nc1ccc(C(=O)N2CCCCC2)c(Cl)c1 (stereo not given)	HPGD inh 0.447µM
CCC(=O)N1CCc2cc(S(=O)(=O)CCC(=O)Nc3ccc(OC)c(OC)c3)ccc21	none (no result: PNC assembly inh, HPGD inh)
Cc1ccc(S(=O)(=O)/N=C2\CN(C)C(=O)N2C)cc1	PNC assembly inh -113
CCOc1c(C)cc2[nH]c(CCC(=O)O)nc2c1C	PNC assembly inh -118.8
COc1ccccc1/C=C/C=N/NC(=O)c1ccncc1	none
COc1ccc(NS(=O)(=O)c2ccc(N/N=C(\C)c3ccncc3)c([N+](=O)[O-])c2)cc1	HPGD inh 6.31µM
OC(CNCC(c1ccco1)N1CCCCC1)c1ccccc1 (stereo not given)	ALDH1A1 inh 17.8µM, PNC assembly inh -126.9
Cc1cccc(N2C(=O)CC(SC(=Nc3ccccc3)Nc3ccccc3)C2=O)c1 (stereo not given)	none
C/C(=N\NS(=O)(=O)c1ccc(C)c([N+](=O)[O-])c1)c1ccc2c(c1)OCO2	ALDH1A1 inh 22.4µM (no result: PNC assembly inh, HPGD inh)
CCOc1ccccc1NC(=O)C(OC(=O)c1ccc(O)cc1)c1ccccc1 (stereo not given)	ALDH1A1 inh 7.94µM
COc1ccc(NCc2nnc(SCC(=O)c3ccc(C)cc3)o2)cc1	ALDH1A1 inh 28µM
Cc1cc(OCC(=O)N2CCCCCC2)ccc1[N+](=O)[O-]	PNC assembly inh inconclusive
COc1ccnc(-n2cccc2/C=N/O)c1C#N	none (no result: PNC assembly inh, HPGD inh)
Cc1ccsc1C1Nc2ccccc2C(=O)N1O (stereo not given)	HPGD inh 17.8µM
O=S(=O)(NCC1CCCO1)c1ccc(Cl)nc1 (stereo not given)	none (no result: PNC assembly inh, HPGD inh)
CC(NC(=O)Cc1ccccc1)c1cc2c(cc1Br)OCCCO2 (stereo not given)	PNC assembly inh inconclusive
CC(C)C(=O)N=C1SC2CS(=O)(=O)CC2N1Cc1ccccc1 (stereo not given)	none
CC(CCN)(CCN)[N+](=O)[O-]	none (no result: PNC assembly inh)
Cc1oc2c(c1C(=O)c1ccccc1)C(=O)C(=O)c1ccccc1-2	HPGD inh inconclusive
COc1ccc(CCN2C(=O)CN(Cc3ccccc3)CC2=O)cc1OC	none
O=C(O)c1ccc(Cl)cc1Cl	none (no result: PNC assembly inh)
O=C1CC(N2CCc3ccccc32)C(=O)N1c1ccc(F)cc1 (stereo not given)	none (no result: PNC assembly inh, HPGD inh)
CC(=O)c1c(C)[nH]c(C(=O)CSc2nnc(C)s2)c1C	none (no result: PNC assembly inh, HPGD inh)
O=C(Nc1cc(Cl)ccc1Cl)N1CCCC1	none (no result: PNC assembly inh, HPGD inh)
O=S(=O)(NCc1ccccc1)c1ccc(S(=O)(=O)N(Cc2ccccn2)Cc2ccco2)cc1	none
Oc1ccc(O)cc1	HPGD inh 7.9µM (no result: PNC assembly inh)
COc1ccccc1-n1c(=O)c2c3c(sc2n2c(=S)[nH]nc12)CCC3	none (no result: PNC assembly inh, HPGD inh)
Cc1ccc(S(=O)(=O)CCC(=O)Nc2ccc(S(=O)(=O)N(C)C)cc2)cc1	none (no result: PNC assembly inh, HPGD inh)
COc1ccc(S(=O)(=O)N(C)CC(=O)NCc2ccco2)cc1	ALDH1A1 inh 35.5µM
O=C(CSc1ccc(-c2cccs2)nn1)NCc1ccccc1Cl	PNC assembly inh inconclusive, HPGD inh 31.6µM
Cn1c(=O)c2c(nc(-n3ccnc3)n2Cc2ccccc2)n(C)c1=O	ALDH1A1 inh 10µM
Cn1cc(SCC(=O)NCC2CCCO2)c2ccccc21 (stereo not given)	HPGD inh 28µM
COc1ccc(N2CC(NC(=O)Nc3ccccc3)CC2=O)cc1 (stereo not given)	none (no result: PNC assembly inh, HPGD inh)
Cc1ccc(C(=O)Oc2ccc(N3C(=O)CCC3=O)c(C)c2)cc1	none (no result: PNC assembly inh, HPGD inh)
Cc1ccc(-c2nc(CSCC(=O)N3CCN(C(=O)c4ccco4)CC3)c(C)o2)cc1	ALDH1A1 inh 22.4µM
Cc1ccc(OC(=O)C2c3ccccc3Oc3ccccc32)cc1C	none
O=C(O)CCn1nnc(-c2ccccc2)n1	none (no result: PNC assembly inh, HPGD inh)
COc1ccc(CN2CCN(C(=O)c3ccco3)CC2)cc1OC	ALDH1A1 inh 20µM (no result: PNC assembly inh, HPGD inh)
COc1ccc(OC)c(NC(=O)CNC(=O)c2ccc([N+](=O)[O-])cc2)c1	none (no result: PNC assembly inh, HPGD inh)
CCSC1=C(C#N)C(c2ccc(Cl)cc2)C2=C(CCCC2=O)N1 (stereo not given)	PNC assembly inh inconclusive
O=C(Cn1nnc(-c2ccc(CN3CCOCC3)cc2)n1)N(c1ccccc1)c1ccccc1	ALDH1A1 inh 11.2µM (no result: PNC assembly inh, HPGD inh)
CCCCCCCCCCCCCCCC(=O)OC(CO)CO	none (no result: PNC assembly inh)
Nc1ncnc2c1ncn2CCCCC(=O)O	none (no result: PNC assembly inh)
CC(C)N(C)C(=O)C(=O)c1cccn1-c1cccc(Cl)c1C#N	none (no result: PNC assembly inh, HPGD inh)
CC(C)(C)n1nnnc1C(c1ccc2ncccc2c1)N1CCC(O)CC1 (stereo not given)	none (no result: PNC assembly inh, HPGD inh)
CCC1CCCCN1C(=O)CSc1nnc(-c2c[nH]c3ccccc23)o1 (stereo not given)	ALDH1A1 inh 13µM
COc1ccc(-c2csc(NC(=O)CSc3nnc(Nc4ccccc4C)s3)n2)cc1	ALDH1A1 inh 25.1µM (no result: PNC assembly inh, HPGD inh)
C/C=C/C(=O)OCC(=O)Nc1ccc(SC(F)F)cc1	none (no result: PNC assembly inh, HPGD inh)
COC(=O)[C@H](COC(C)(C)C)NC(=O)O[C@@H]1Cc2cc(OC)ccc2O[C@H]1c1cccc(OC)c1	none (no result: PNC assembly inh)
COC(=O)[C@H](CCCN=C(N)N)NC(=O)CCCc1c(-c2ccccc2)[nH]c2c(F)cc(F)cc12	none (no result: PNC assembly inh)
COc1cccc(NC(=O)C(Cc2ccccc2)NC(=O)C2CCC(C)CC2)c1 (stereo not given)	PNC assembly inh -119
COc1ccc(-n2nc3c(c2NC(=O)c2ccc(S(=O)(=O)N4CCOCC4)cc2)CS(=O)C3)cc1 (stereo not given)	ALDH1A1 inh 2.5µM (no result: PNC assembly inh, HPGD inh)
Cc1cc(N)nc2nc(C(F)(F)F)nn12	none (no result: PNC assembly inh, HPGD inh)
O=C(c1cc(C(F)(F)F)cc(C(F)(F)F)c1)N1CCC[C@@]2(CCN(c3ccncc3)C2)C1	none (no result: PNC assembly inh)
CC(C)C(NC(=O)c1ccccc1F)C(=O)NCCc1ccccn1 (stereo not given)	none (no result: PNC assembly inh, HPGD inh)
O=C1c2ccccc2C(=O)C1c1ccc2ccccc2n1	ALDH1A1 inh 25.1µM!
CCOc1ccccc1C(=O)NC(C(=O)NCc1ccccc1OC)C(C)C (stereo not given)	none (no result: PNC assembly inh, HPGD inh)
COc1ccccc1-n1c(-c2cccnc2)n[nH]c1=S	ALDH1A1 inh inconclusive
COCCNC(=O)C(=O)N/N=C(\C)CC(=O)Nc1cccnc1	none (no result: PNC assembly inh, HPGD inh)
Cc1ccc2sc(NNC(=O)c3cc(=O)c4ccccc4o3)nc2c1C	ALDH1A1 inh 13µM (no result: PNC assembly inh, HPGD inh)
Cc1ccc2[nH]c(=O)c(CN(Cc3ccccc3)Cc3nnnn3C3CCCC3)cc2c1	ALDH1A1 inh 14µM, PNC assembly inh -93
Cc1[nH]c2ccccc2c1C(C[N+](=O)[O-])c1cccs1 (stereo not given)	none (no result: PNC assembly inh, HPGD inh)
O=C(Nc1ccccc1)C1CCCCC1	PNC assembly inh inconclusive, HPGD inh 25µM
Cc1cc(C)c(-n2nnnc2SC(C)C)c(C)c1	none
O=C(C1CCCN(Cc2ccccc2)C1)N1CCc2ccccc2C1 (stereo not given)	none
CCc1cccc2c(C(=O)CSc3nncn3-c3ccccc3OC)c[nH]c12	none
CCCNC(C)(C)COC(=O)c1ccccc1	none (no result: PNC assembly inh)
